Assay outcomes: PubChem BioAssay, several laboratories
An excerpt weighted towards active compounds, which were near 3.4% of everything screened.
KLK7 zymogen act: proKLK7 (human) activation, primary screen; P49862; activation, % at 7 µM; hit rate 0.9% among 370,000; purified proKLK7, EDANS-DABCYL substrate fluorescence; 100% is mature enzyme control, 0% vehicle; AID 652039;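 active = activation above the mean of all tested compounds plus 3 SD, computed per campaign excluding outliers beyond control limits, cut at about 13% in these data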
sPLA2-III inh: Inhibits HGIII-sPLA2 liposome hydrolysis, primary screen; hit rate 0.56% among 370,000; inhibition, % at 12.2 µM; QFRET BODIPY PC-A2 liposome hydrolysis, fluorescence; Q9NZ20;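 active = inhibition above mean plus 3 SD of compounds lying within the high and low control bounds, cut at about 19% in these data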;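 also: 0% = median of test compound wells and 100% = no enzyme DMSO wells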
ADAM10 inh: inhibitors of human ADAM10 | O14672 | recombinant ADAM10, EDANS/DABCYL FRET peptide cleavage, 3 h | inhibition, % at 7 µM | hit rate 0.62% among 370,000 | AID 720582;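 active = inhibition above a per-campaign cutoff equal to the mean of compounds falling between control-based bounds plus 3 SD, cut at about 20% in these data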;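 also: 0% = DMSO wells while the 100% control is not disclosed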
CendR NRP1 mod: modulators of CendR peptide binding to human neuropilin-1 | AID 602438 | FAM-RPARPAR peptide binding to NRP-1, fluorescence polarization | O14786 | inhibition, % at 25 µM | hit rate 0.85% among 360,000;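 active = inhibition or corrected inhibition above about 18%, plus a signal ratio from 0.5 to 1.5, limit read from the data, passing the limit was not always enough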
ADAM17 inh: inhibitors of human ADAM17; hit rate 0.83% among 370,000; recombinant ADAM17, EDANS/DABCYL FRET peptide cleavage; inhibition, % at 6.95 µM; AID 720648;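 active = inhibition above the mean of compounds lying between control limits plus 3 SD, set per campaign, cut at about 8.5% in these data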;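 also: 0% = DMSO-only wells as the low control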
Target sequence (P78536 215-824 limits assumed): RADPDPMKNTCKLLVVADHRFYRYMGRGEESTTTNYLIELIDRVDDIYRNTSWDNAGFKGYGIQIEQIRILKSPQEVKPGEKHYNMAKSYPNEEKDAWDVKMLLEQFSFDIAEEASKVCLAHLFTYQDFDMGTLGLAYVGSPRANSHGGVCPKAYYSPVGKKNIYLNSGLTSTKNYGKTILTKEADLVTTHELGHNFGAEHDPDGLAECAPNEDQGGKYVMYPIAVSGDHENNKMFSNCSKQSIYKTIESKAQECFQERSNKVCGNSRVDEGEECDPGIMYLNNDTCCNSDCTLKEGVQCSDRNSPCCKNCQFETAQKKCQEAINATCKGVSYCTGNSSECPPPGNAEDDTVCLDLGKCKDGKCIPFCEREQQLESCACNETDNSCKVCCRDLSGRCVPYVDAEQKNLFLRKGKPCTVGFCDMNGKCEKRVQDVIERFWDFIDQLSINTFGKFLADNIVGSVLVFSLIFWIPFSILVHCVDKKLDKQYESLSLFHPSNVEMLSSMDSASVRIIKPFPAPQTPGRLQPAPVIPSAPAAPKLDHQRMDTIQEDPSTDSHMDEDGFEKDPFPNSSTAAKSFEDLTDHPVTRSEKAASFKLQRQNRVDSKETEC
ADAM10 confirm: confirmation of inhibitors of human ADAM10 | ADAM10 QFRET peptide cleavage, EDANS fluorescence | hit rate 1% among 2,100 | inhibition, % at 6.95 µM | shares compounds with ADAM10 inh;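 active = inhibition above about 20% chosen separately for each screening run, limit read from the data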;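 also: 0% = DMSO wells and 100% = marimastat wells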
ADAM17 counter: inhibits human ADAM17 in ADAM10 exosite counter-screen; shares compounds with ADAM10 inh; ADAM17 QFRET peptide cleavage, EDANS fluorescence; inhibition, % at 6.95 µM; hit rate 0.5% among 2,100; AID 743214;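 active = mean triplicate inhibition above the solvent-only control wells' mean plus 3 SD, cut at about 12% in these data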;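 also: 0% = DMSO wells and 100% = marimastat wells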
ADAM10 counter: inhibits human ADAM10 in ADAM17 exosite counter-screen; recombinant ADAM10, EDANS/DABCYL FRET peptide cleavage, 3 h; hit rate 47% among 2,900; inhibition, % at 6.95 µM; shares compounds with ADAM17 inh;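 active = mean inhibition over the triplicate runs exceeds the activity threshold set in the earlier primary screen, cut at about 20% in these data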;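 also: 0% = DMSO wells and 100% = marimastat wells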
ADAM17 confirm: confirmation of inhibitors of human ADAM17 | hit rate 65% among 2,900 | recombinant ADAM17, EDANS/DABCYL QFRET peptide cleavage | inhibition, % at 6.95 µM | shares compounds with ADAM17 inh | AID 743257;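 active = mean inhibition across replicates above the hit cutoff set in the primary screen, cut at about 8.5% in these data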;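 also: 0% = DMSO wells and 100% = marimastat wells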
Active calls of the source: *; nt = not tested or not shown.

SMILES | KLK7 zymogen act | sPLA2-III inh | ADAM10 inh | CendR NRP1 mod | ADAM17 inh | ADAM10 confirm | ADAM17 counter | ADAM10 counter | ADAM17 confirm
C=C[C@@H]1c2cc(C)ccc2N(S(=O)(=O)c2ccc(C)cc2)[C@H](c2ccc(OC(C)=O)cc2)C1(C#N)C#N | 0.6 | -9.0 | 0.7 | 6.7 | -1.1 | nt | nt | nt | nt
COCCNC(=S)NN(c1ccccc1)c1ccccc1 | -0.8 | 5.9 | -6.4 | 9.6 | -5.6 | nt | nt | nt | nt
CCc1ccc(NC(=O)C2CCN(S(=O)(=O)c3ccc4c(c3)NC(=O)C(C)S4)CC2)cc1 (centres undefined) | 0.3 | -25.6 | 25.6* | -29.2 | 13.6* | 1.1 | -0.1 | 21.4* | 11.2*
COc1ccc(C2/C=C\CN(C(=O)C3CCCC3)CC(=O)N2Cc2ccc(F)cc2)cc1 (centres undefined) | -0.5 | 1.5 | -2.4 | 12.4 | -4.8 | nt | nt | nt | nt
CN1C(=O)[C@H]2[C@@H](/C=C/c3ccccc3)N3C(=O)CN(CC4CC4)C(=O)[C@@]3(C)[C@H]2C1=O | 0.3 | 4.5 | -10.3 | 3.5 | -5.3 | nt | nt | nt | nt
NC(=O)C1=C[C@H](C2CCCCC2)C[C@H](OCc2ccc(CO)cc2)O1 | 0.3 | -23.4 | 20.2* | 27.9* | 8.9* | -1.7 | -0.1 | -4.0 | 3.5
Fc1c(-c2ccc3ncnc(NCc4cccs4)c3c2)ccc2c1OCO2 | nt | -4.5 | -47.8 | nt | -22.2 | nt | nt | nt | nt
CCOC(=O)COc1ccc2c(c1)C(=O)CC(C)(c1cccnc1)O2 (centres undefined) | nt | nt | nt | -0.8 | nt | nt | nt | nt | nt
CCn1nc([N+](=O)[O-])c(C(C#N)c2nc3cc(C(F)(F)F)ccc3s2)c(Cl)c1=O (centres undefined) | -0.3 | -34.0 | 27.6* | 26.1* | 11.0* | 4.8 | 2.9 | 22.8* | 13.7*
Cc1ccc(-n2c(SCC(=O)Nc3ccc(OCc4ccccc4)cc3)nnc2-c2ccccc2)cc1 | 1.0 | 0.3 | -7.0 | nt | -3.6 | nt | nt | nt | nt
COc1ccc(NC(=O)N(C)[C@H]2C[C@H]3c4[nH]c5c(-c6cccc(C)c6)cccc5c4CCN3C(=O)[C@H]2[C@H](C)O)cc1 | -2.7 | -28.1 | -129.3 | nt | -38.6 | nt | nt | nt | nt
COC(=O)[C@]12C[C@H](CC(=O)NCC3CCCCC3)C(=O)N(CCC3=CCCCC3)C1=C[C@H](C(C)C)O[C@@H]2C1CC1 | 0.5 | 9.1 | -6.4 | nt | -5.2 | nt | nt | nt | nt
CN(CC(=O)Nc1cccc(F)c1)C(=O)c1cccc(S(=O)(=O)N2CCN(c3ccc(F)cc3)CC2)c1 | 0.0 | -27.3 | 20.0* | 11.3 | 14.8* | 3.2 | 0.8 | 22.7* | 10.4*
OC(COCC(F)(F)C(F)(F)C(F)(F)C(F)F)Cn1c2ccccc2c2ccccc21 (centres undefined) | -1.8 | -14.1 | 34.0* | 4.3 | 14.7* | 12.1 | 5.4 | 29.2* | 19.1*
COc1ccc(Cl)cc1NC(=S)NCCc1c[nH]c2ccccc12 | 0.4 | -36.7 | 22.0* | -3.4 | 10.1* | 3.6 | 0.7 | 35.9* | 21.0*
Cc1cccc(NC(=O)C2C(c3ccccc3)C2(Cl)Cl)c1 (centres undefined) | 0.5 | 2.2 | 21.3* | -7.6 | 11.4* | 5.1 | 1.8 | 24.4* | 14.0*
CCOC(=O)[C@@]12CN(C(=O)OC(C)(C)C)CC=C1N(Cc1ccc(OC)cc1)C(=O)[C@H]2CC(=O)NCc1ccccc1 | 0.0 | -5.0 | -1.6 | nt | 0.1 | nt | nt | nt | nt
COc1ccc(C(=O)COc2ccc3ccc(=O)oc3c2)c(OC)c1 | -6.8 | 2.3 | -289.4 | -1.8 | -107.3 | nt | nt | nt | nt
CN(c1ccc(OCC(=O)OCC(=O)Nc2ccc(Br)cc2)cc1)S(=O)(=O)c1cccs1 | -0.6 | -25.8 | 20.1* | 3.2 | 12.1* | 7.3 | 1.9 | 30.7* | 16.1*
COCCCN1C(=O)[C@H](CC(=O)N2CCC(c3ccccc3)CC2)[C@]2(C(=O)OC)CCCCC=C12 | 0.8 | -3.5 | 5.0 | nt | 4.2 | nt | nt | nt | nt
CCN(CC)S(=O)(=O)c1ccc(S(=O)(=O)Nc2ccc3c(c2)oc2ccccc23)cc1 | 0.6 | -115.9 | 32.1* | 10.3 | 13.7* | 8.8 | 3.2 | 47.4* | 25.1*
